“And” between values parts separate entries of the source, which are not always exact repeats. Identical values can stand only once. The source made the active and inactive calls. Rule for the calls: active = hit-call score of the fitted dose curve at least 0.9, where 1 is the maximum; inactive = score below 0.9.
Assay: BSK_MyoF_SRB: Viability Assessment in the BioMAP Diversity Plus: MyoF Assay (AID 2284267)
Conditions: primary human lung fibroblasts
Method: BSK_MyoF is a cell-based, multiplexed-readout assay that uses lung fibroblasts, […], with measurements taken at 24 hours after chemical dosing in a microplate: 96-well plate.BSK_MyoF_SRB is an assay component measured in the BSK_MyoF assay. It measures 0.1% sulforhodamine related to cell death using Sulforhodamine staining technology.Data from the assay component BSK_MyoF_SRB was analyzed at the endpoint, BSK_MyoF_SRB, in the positive analysis fitting direction relative to DMSO as the negative control and baseline of activity. Using a type of viability reporter, gain or loss-of-signal activity can be used to understand protein changes. To generalize the intended target to other relatable targets, this assay endpoint is annotated to the 'cell morphology' intended target family, where the subfamily is 'cell conformation'.
The levels of cell surface (or secreted, indicated by the prefix "s") biomarker endpoints were measured by ELISA. Overt cytotoxicity to cells in confluent adherent cultures (all systems other than the BT system) was assessed by measuring total protein levels using sulforhodamine B (SRB) staining in parallel cultures at the time of biomarker measurements, indicated as SRB endpoints. For proliferation assays for adherent cell types, individual cell types are cultured at sub-confluence and relative cell numbers quantified by SRB staining at time points optimized for each system (48 h: 3C and CASM3C systems; 72 h: BT and HDF3CGF systems; 96 h: SAg system). SRB was performed by staining cells with 0.1% SRB after fixation with 10% TCA and reading wells at 560 nm.Viability and proliferation of PBMC (T cells) was quantified by Alamar Blue reduction for the SAg and BT systems. For PBMC viability (referred to as PBMC Cytotoxicity within the assay endpoint names), cells were plated (75,000/well in a 96-well plate) and then chemical samples added for 1 h before addition of activators, SEB and TSST-1 (20 ng/mL final concentration each). Cells were incubated for 90 h. Then, Alamar Blue (20 uL/well) (Invitrogen, Cat DAL1100) was added for 6 h, and the plates were read with a fluorescence microplate reader at 546/580 nm (excitation/emission). For PBMC proliferation, cells were plated and activated as above but incubated for only 16 h prior to addition of Alamar Blue. Plates were read after 6 h.

**Q.** With `Cc1c(O)cccc1O` as the compound, how does the outcome read?
**A.** Its outcome is “inactive”.

**Q.** For `CC(C)CCCCCOC(=O)CS`, which outcome is on record?
**A.** The outcome was “inactive”.

**Q.** With `C[N+](C)(C)CCCNS(=O)(=O)C(F)(F)C(F)(F)C(F)(F)C(F)(F)C(F)(F)C(F)(F)C(F)(F)C(F)(F)F` as the compound, how does the AC50 read?
**A.** Its AC50 is 37.6 µM (active) and 38.7 µM (active).

**Q.** For `Oc1ccc(/C=C/c2cc(O)cc(O)c2)cc1`, which outcome is on record?
**A.** Its outcome is “inactive”.

**Q.** Which outcome does the source give for `CCCCCCC=O` here?
**A.** Its outcome is “inactive”.

**Q.** For `CC=C(C)C(C)=O`, which outcome is on record?
**A.** The outcome was “inactive”.

**Q.** For `CCN1CN(CC)CN(CC)C1`, which outcome is on record?
**A.** Its outcome is “inactive”.

**Q.** Which outcome does the source give for `CCCCCCOC(=O)CCCCC(=O)OCCCCCC` here?
**A.** Its outcome is “inactive”.

**Q.** With `C=CC(=O)OCC(C)OCC(C)OCC(C)OC(=O)C=C` (stereo not given) as the compound, how does the AC50 read?
**A.** The AC50 was 33.2 µM (active).

**Q.** With `CC(Cl)COP(=O)(OCC(C)Cl)OCC(C)Cl` (stereo not given) as the compound, how does the outcome read?
**A.** Its outcome is “inactive”.

**Q.** For `C=CC(=O)OCCCCCCOC(=O)C=C`, which AC50 is on record?
**A.** Its AC50 is 20 µM (active).

**Q.** With `C=CC(=O)NCOCCCC` as the compound, how does the outcome read?
**A.** Its outcome is “inactive”.

**Q.** Which outcome does the source give for `CCOC(=O)C1=NN(c2ccc(Cl)cc2Cl)C(C)(C(=O)OCC)C1` (stereo not given) here?
**A.** Its outcome is “inactive”.

**Q.** For `O=C1CCCCCCCCCCCN1`, which outcome is on record?
**A.** Its outcome is “inactive”.

**Q.** For `O=C1CCCCCCCCCCC1`, which outcome is on record?
**A.** Its outcome is “inactive”.

**Q.** For `Nc1cccc(N)n1`, which outcome is on record?
**A.** The outcome was “inactive”.

**Q.** With `CC/C=C\CCOC(=O)c1ccccc1O` as the compound, how does the AC50 read?
**A.** Its AC50 is 37 µM (active).

**Q.** With `Fc1ccc(Br)cc1` as the compound, how does the outcome read?
**A.** Its outcome is “inactive”.

**Q.** For `CC(C)[N+](C)(CCOC(=O)C1c2ccccc2Oc2ccccc21)C(C)C`, which outcome is on record?
**A.** The outcome was “inactive”.

**Q.** Which outcome does the source give for `CC=C(C)C=CC=C(C)C` here?
**A.** Its outcome is “inactive”.

**Q.** Which outcome does the source give for `CC1=CC=C(C(C)C)CC1` here?
**A.** Its outcome is “inactive”.

**Q.** Which outcome does the source give for `c1ccc2c(c1)[nH]c1ccccc12` here?
**A.** The outcome was “inactive”.

**Q.** For `C=CC(=O)OCCCCCCCC(C)C`, which outcome is on record?
**A.** The outcome was “inactive”.

**Q.** With `O=C(Cl)c1c(Cl)c(Cl)c(C(=O)Cl)c(Cl)c1Cl` as the compound, how does the outcome read?
**A.** The outcome was “inactive”.

**Q.** For `c1ccc2sc(SSN3CCOCC3)nc2c1`, which AC50 is on record?
**A.** Its AC50 is 31.5 µM (active).

**Q.** Which outcome does the source give for `CCC1(C)C(=O)N(Cl)C(=O)N1Cl` (stereo not given) here?
**A.** The outcome was “inactive”.

**Q.** With `COc1ccc(C(=O)c2ccccc2)c(O)c1` as the compound, how does the outcome read?
**A.** Its outcome is “inactive”.

**Q.** Which outcome does the source give for `CCCCCCCO` here?
**A.** The outcome was “inactive”.

**Q.** With `O=C(Oc1ccccc1)c1ccccc1C(=O)Oc1ccccc1` as the compound, how does the outcome read?
**A.** Its outcome is “inactive”.

**Q.** With `C=CCCCCCCCCC=O` as the compound, how does the outcome read?
**A.** The outcome was “inactive”.

**Q.** For `COc1ccc(C(=O)/C(Br)=C\C(=O)O)cc1`, which outcome is on record?
**A.** Its outcome is “inactive”.

**Q.** Which outcome does the source give for `O=C(O)C(F)(F)C(F)(F)C(F)(F)C(F)(F)C(=O)O` here?
**A.** The outcome was “inactive”.

**Q.** With `CCCCCC1=CCCC1=O` as the compound, how does the outcome read?
**A.** Its outcome is “inactive”.

**Q.** Which outcome does the source give for `CCOC(=O)/C=C\C(=O)OCC` here?
**A.** The outcome was “inactive”.

**Q.** With `Oc1c(Cl)cc(Cl)c(Cl)c1Cl` as the compound, how does the AC50 read?
**A.** The AC50 was 26.6 µM (active).

**Q.** For `CCc1cccc(C)c1N(C(=O)CS(=O)(=O)O)C(C)COC` (stereo not given), which outcome is on record?
**A.** The outcome was “inactive”.

**Q.** Which outcome does the source give for `C=CC(=O)NC(C)(C)C` here?
**A.** The outcome was “inactive”.

**Q.** For `C=C(C)C(=O)OCCCCCCCCCCCC`, which outcome is on record?
**A.** The outcome was “inactive”.

**Q.** With `CCCCC1C(=O)N(c2ccccc2)N(c2ccccc2)C1=O` as the compound, how does the outcome read?
**A.** Its outcome is “inactive”.

**Q.** With `CC1(C)CC(O)CC(C)(C)N1[O]` as the compound, how does the outcome read?
**A.** Its outcome is “inactive”.
